# In the supplement of paper PMC11172423:
# Unmarked numbers belong to inactive results.
# Tested on: Madurella mycetomatis MM55
# Assay: growth relative to untreated control; higher = less inhibition, active = 20 or less
# Conditions: 25 µM
# Protocol: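 Hyphal fragments of M. mycetomatis MM55 or F. senegalensis CBS197.79 in RPMI 1640/MOPS were exposed to each MMV COVID Box or Global Health Priority Box compound at 100 or 25 µM for 7 days at 37 °C. Viability was read with MTS (490 nm, M. mycetomatis) or resazurin (600 nm, F. senegalensis), background-corrected with a medium-only control and expressed as % growth relative to the untreated growth control. Inhibition of more than 80% was taken as growth inhibition.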
row,Compound,growth
1,CCOP(=S)(OCC)Oc1cc(C)nc(C(C)C)n1,108%
2,O=C(NC(=O)c1c(F)cccc1F)Nc1ccc(Cl)c(Oc2ncc(C(F)(F)F)cc2Cl)c1,46.7%
3,CC1(Nc2ncc3nc(Nc4cc(Cl)cc(C(F)(F)F)c4)n(C4CCNC4)c3n2)CC1 (stereo not given),6.99% (active)
4,CCOC(=O)CC(SP(=S)(OC)OC)C(=O)OCC (stereo not given),128%
5,CN(c1cc(NC(=O)c2ccc(F)cc2)ccn1)C1CCN(Cc2cccc(F)c2)CC1,5.69% (active)
6,COC(=O)N(C(=O)N1CO[C@@]2(C(=O)OC)Cc3cc(Cl)ccc3C2=N1)c1ccc(OC(F)(F)F)cc1,46.3%
7,COC(C)(C)CCCC(C)C/C=C/C(C)=C/C(=O)OC(C)C (stereo not given),47.7%
8,C[C@@H]1O[C@@H](O[C@@H]2C=C3CC[C@@H]4[C@H](CC[C@]5(C)[C@@H](c6ccc(=O)oc6)CC[C@]45O)[C@@]3(C)CC2)[C@H](O)[C@H](O)[C@H]1O,93.2%
9,COc1cc(/C=N/c2c(SC(F)(F)F)c(C#N)nn2-c2c(Cl)cc(C(F)(F)F)cc2Cl)ccc1O,21%
10,ClC1=C(Cl)[C@@]2(Cl)[C@H]3C[C@@H](Cl)[C@H](Cl)[C@H]3[C@@]1(Cl)C2(Cl)Cl,104%
11,Cc1cc(C2=NOC(c3cc(Cl)cc(Cl)c3)(C(F)(F)F)C2)ccc1C(=O)NCC(=O)NCC(F)(F)F (stereo not given),43.8%
12,CCc1nn(C)c(C(=O)NCc2ccc(Oc3ccc(C)cc3)cc2)c1Cl,66.4%
13,O=C1C=C(N(Cc2ccc(Cl)nc2)CC(F)F)CO1,92.5%
14,COc1ccc(C[C@H]2NC[C@H](O)[C@H]2OC(C)=O)cc1,111%
15,CNC(=O)c1cc(C#N)cc(C)c1NC(=O)c1cc(Br)nn1-c1ncccc1Cl,69.7%
16,COP(=S)(OC)Oc1ccc(Sc2ccc(OP(=S)(OC)OC)cc2)cc1,118%
17,Cc1c(COC(=O)[C@@H]2[C@H](C=C(Cl)C(F)(F)F)C2(C)C)cccc1-c1ccccc1,123%
18,C=C(C)[C@H]1Cc2c(ccc3c2O[C@@H]2COc4cc(OC)c(OC)cc4[C@@H]2C3=O)O1,7.57% (active)
19,N#Cc1nn(-c2c(Cl)cc(C(F)(F)F)cc2Cl)c(N)c1S(=O)C(F)(F)F (stereo not given),120%
20,C/C=C(\C)C(=O)O[C@H]1C[C@@H](OC(C)=O)[C@@]2(C(=O)OC)CO[C@H]3[C@@H](O)[C@@](C)([C@]45O[C@@]4(C)[C@H]4C[C@@H]5O[C@@H]5OC=C[C@@]54O)[C@H]4[C@]1(CO[C@]4(O)C(=O)OC)[C@@H]32,130%

# Same assay, conditions: 100 µM
row,Compound,growth
1,CCOP(=S)(OCC)Oc1cc(C)nc(C(C)C)n1,135%
2,O=C(NC(=O)c1c(F)cccc1F)Nc1ccc(Cl)c(Oc2ncc(C(F)(F)F)cc2Cl)c1,149%
3,CC1(Nc2ncc3nc(Nc4cc(Cl)cc(C(F)(F)F)c4)n(C4CCNC4)c3n2)CC1 (stereo not given),6.62% (active)
4,CCOC(=O)CC(SP(=S)(OC)OC)C(=O)OCC (stereo not given),131%
5,CN(c1cc(NC(=O)c2ccc(F)cc2)ccn1)C1CCN(Cc2cccc(F)c2)CC1,9.07% (active)
6,COC(=O)N(C(=O)N1CO[C@@]2(C(=O)OC)Cc3cc(Cl)ccc3C2=N1)c1ccc(OC(F)(F)F)cc1,115%
7,COC(C)(C)CCCC(C)C/C=C/C(C)=C/C(=O)OC(C)C (stereo not given),105%
8,C[C@@H]1O[C@@H](O[C@@H]2C=C3CC[C@@H]4[C@H](CC[C@]5(C)[C@@H](c6ccc(=O)oc6)CC[C@]45O)[C@@]3(C)CC2)[C@H](O)[C@H](O)[C@H]1O,82.8%
9,COc1cc(/C=N/c2c(SC(F)(F)F)c(C#N)nn2-c2c(Cl)cc(C(F)(F)F)cc2Cl)ccc1O,53.9%
10,ClC1=C(Cl)[C@@]2(Cl)[C@H]3C[C@@H](Cl)[C@H](Cl)[C@H]3[C@@]1(Cl)C2(Cl)Cl,130%
11,Cc1cc(C2=NOC(c3cc(Cl)cc(Cl)c3)(C(F)(F)F)C2)ccc1C(=O)NCC(=O)NCC(F)(F)F (stereo not given),9.07% (active)
12,CCc1nn(C)c(C(=O)NCc2ccc(Oc3ccc(C)cc3)cc2)c1Cl,120%
13,O=C1C=C(N(Cc2ccc(Cl)nc2)CC(F)F)CO1,114%
14,COc1ccc(C[C@H]2NC[C@H](O)[C@H]2OC(C)=O)cc1,3.35% (active)
15,CNC(=O)c1cc(C#N)cc(C)c1NC(=O)c1cc(Br)nn1-c1ncccc1Cl,55.9%
16,COP(=S)(OC)Oc1ccc(Sc2ccc(OP(=S)(OC)OC)cc2)cc1,118%
17,Cc1c(COC(=O)[C@@H]2[C@H](C=C(Cl)C(F)(F)F)C2(C)C)cccc1-c1ccccc1,156%
18,C=C(C)[C@H]1Cc2c(ccc3c2O[C@@H]2COc4cc(OC)c(OC)cc4[C@@H]2C3=O)O1,9.11% (active)
19,N#Cc1nn(-c2c(Cl)cc(C(F)(F)F)cc2Cl)c(N)c1S(=O)C(F)(F)F (stereo not given),86.5%
20,C/C=C(\C)C(=O)O[C@H]1C[C@@H](OC(C)=O)[C@@]2(C(=O)OC)CO[C@H]3[C@@H](O)[C@@](C)([C@]45O[C@@]4(C)[C@H]4C[C@@H]5O[C@@H]5OC=C[C@@]54O)[C@H]4[C@]1(CO[C@]4(O)C(=O)OC)[C@@H]32,106%
